Reference: PubChem BioAssay AID2315 (National Center for Advancing Translational Sciences (NCATS), 2010)
Hit rate of the full screen: of about 290,000 compounds, about 27,000 (9.3%) were called active. Rule as the data show it: active = inhibition mostly above about 28% (no sharp cut-off); inactive = mostly below about 43%. The full list was thinned out, with actives kept by preference.

Assay: A qHTS for Small Molecule Inhibitors of Shiga Toxin; also: 0% is about no effect
Conditions: Vero cells, Shiga toxin protein synthesis inhibition reporter; at 38.7 µM, hits give high values

Row | SMILES | inhibition
1 | Cc1ccc(CCN2CC(C(=O)NCCc3ccccc3)CC2=O)cc1 (stereo not drawn) | 16.6% (inactive)
2 | CCCc1cc(C(=O)Nc2ccc(Cl)cn2)cs1 | 57.6% (active)
3 | CCN(CC)c1ccc(C(=O)Nn2c(C)nc3ccccc3c2=O)cc1 | 1.76% (inactive)
4 | O=C(Cc1cccs1)NCc1cccc(C(F)(F)F)c1 | 61.9% (active)
5 | O=C(CSc1ccc(-c2ccco2)nn1)NCc1ccc2c(c1)OCO2 | 25% (inactive)
6 | Cc1cc(NC(=O)CSc2nc(C(C)C)nc3sc4c(c23)CCC(C)C4)no1 (stereo not drawn) | 22.7% (inactive)
7 | Cc1ccc(C2CC(c3cccc(NS(C)(=O)=O)c3)=NN2S(C)(=O)=O)cc1 (stereo not drawn) | 77.9% (active)
8 | CCC(C)(C)c1ccc(Oc2ccc(NC(=O)COC(=O)C3=COCCO3)cc2)cc1 | 23.6% (inactive)
9 | CC(C)(C)OC(=O)CNC(=O)c1[nH]cnc1C(=O)N[C@@H](Cc1ccccc1)C(=O)OCc1ccccc1 | 7.26% (inactive)
10 | CCOCCCNC(=O)C(NC(=O)CNC(=O)c1ccccc1)c1ccc(OC)cc1 (stereo not drawn) | -6.33% (inactive)
11 | CC(C)CNS(=O)(=O)c1ccc(CCC(=O)NCc2ccc(Cl)cc2)cc1 | -10.9% (inactive)
12 | O=C(C1=C(O)C(=O)N(c2ncccn2)C1c1cccs1)c1ccco1 (stereo not drawn) | -18.4% (inactive)
13 | CCc1c(C)sc(NC(=O)/C=C/c2ccc3c(c2)OCO3)c1C(=O)OC | -7.04% (inactive)
14 | Cc1ccccc1N1CC(C(=O)Nc2ccc3c(c2)OCO3)CC1=O (stereo not drawn) | 21.6% (inactive)
15 | CC(C)(C)NC(=O)NC(=O)COC(=O)CCC1CCCCC1 | -9.95% (inactive)
16 | COC(=O)c1cc(NC(=O)C2C3C=CC(C3)C2C(=O)O)cc(C(=O)OC)c1 (stereo not drawn) | -19% (inactive)
17 | O=Cc1cn(-c2ccccc2)nc1-c1ccccn1 | 16.4% (inactive)
18 | CC/C(C)=N/Nc1nc2sc3c(c2c(=O)[nH]1)CC(C)(C)OC3 | 42.5% (active)
19 | CC(=O)Cn1cnc2c(cnn2-c2ccccc2)c1=O | 34.2% (active)
20 | O=C(O)c1ccccc1C(=O)NC1=NN(c2ccccc2)CC1 | 3.05% (inactive)
21 | Cc1ccc2nc(/C(C#N)=C\c3ccc(OC(=O)c4cccs4)cc3)[nH]c2c1 | 52.8% (active)
22 | Cc1cc(C)nc(NC(=O)/C=C/c2ccc(Cl)cc2)n1 | 41.9% (inactive)
23 | Cc1cc(=O)oc2c(C)c(OCC(=O)NCCc3ccc(S(N)(=O)=O)cc3)ccc12 | -5.85% (inactive)
24 | Cc1nc(N2CCN(c3ccccn3)CC2)c2c(C)c(C(=O)Nc3ccc(F)cc3)sc2n1 | -7.13% (inactive)
25 | Nc1cccc2c1C(=O)N(Cc1nnc(-c3ccccc3Br)o1)C2=O | 18.9% (inactive)

Row | SMILES | inhibition
26 | COc1ccccc1NC(=O)CN(c1ccccc1OC)S(=O)(=O)c1ccccc1 | -1.35% (inactive)
27 | CCc1ccccc1NC(=O)c1ccc2snnc2c1 | -5.07% (inactive)
28 | COc1ccc(C23NCCN2C(=O)c2ccccc23)cc1 (stereo not drawn) | -8.39% (inactive)
29 | Cc1ccc(OC(=O)c2cc3ccccc3o2)cc1 | 27.5% (inactive)
30 | Cc1ccc(S(=O)(=O)N[C@@H](Cc2ccccc2)C(=O)N2CCC(C(=O)N[C@H](C(=O)O)C(C)O)CC2)cc1 (stereo partly drawn) | -8.35% (inactive)
31 | COc1ccc(-c2csc(Nc3ccc(O)cc3)n2)cc1 | 92.3% (active)
32 | COc1ccc(/C=C(/NC(=O)c2ccco2)C(=O)Nc2ccc(C(C)=O)cc2)cc1 | -4.34% (inactive)
33 | CC(=O)NCCc1nc2cc(NC(=O)c3ccccc3)ccc2n1C | 38.3% (inactive)
34 | Cc1cc(N/C=C\C(=O)c2ccc(Cl)c(Cl)c2)no1 | 59.9% (active)
35 | Cc1nn(Cc2ccccc2)c(C)c1NS(=O)(=O)c1ccccc1 | -5.63% (inactive)
36 | Cn1ncc2c(N3CCCCC3)nc(NCCCO)nc21 | 1.02% (inactive)
37 | Cc1ccccc1N1CC(c2nc3ccccc3[nH]2)CC1=O (stereo not drawn) | -11.9% (inactive)
38 | COc1ccccc1CCNS(=O)(=O)c1cc2c3c(c1)C(C)C(=O)N3CCC2 (stereo not drawn) | -4.37% (inactive)
39 | CC(=O)Oc1cccc(C(=O)Nc2ccccc2NC(=O)c2cccc(OC(C)=O)c2)c1 | -7.51% (inactive)
40 | Cc1cc(C(=O)NC2CCN(Cc3ccccc3)CC2)n[nH]1 | -10.2% (inactive)
41 | COc1ccc(C/C(C)=N/NC(=O)c2cc(C)oc2C)cc1 | 39.4% (active)
42 | CCN(CC)CCN(C(=O)c1cc(Cl)sc1Cl)c1nc2cc3c(cc2s1)OCO3 | 6.7% (inactive)
43 | COC(=O)c1cc(NC(=O)c2ccco2)ccc1N1CCOCC1 | -9.27% (inactive)
44 | CCCN1CCN(C(=O)CCCNC(=O)c2ccc(Cl)cc2)CC1 | -8.41% (inactive)
45 | O=C1CCC(C(=O)N2CCN(c3ccccc3Cl)CC2)CN1CC1CCCCC1 (stereo not drawn) | -2.81% (inactive)
46 | CCOc1ccc(/C=C2\SC(=S)N(NC(=O)c3ccncc3)C2=O)cc1OC | -10.1% (inactive)
47 | COc1ccc(OC)c(S(=O)(=O)N(C)CC(=O)N2CCN(c3ccccc3)CC2)c1 | -6.69% (inactive)
48 | O=C(CCS(=O)(=O)c1ccccc1)Nc1nc2c(s1)CCCC2 | 20.4% (inactive)
49 | COC(=O)[C@]1(S(=O)(=O)c2ccccc2)C[C@@H]2ON=C(c3ccc(OC)cc3)[C@@H]2C1 | 13.5% (inactive)
50 | O=C(N/N=C\c1ccc(-c2ccc(Cl)c(Cl)c2)o1)C(=O)N1CCCC1 | -9.82% (inactive)

Row | SMILES | inhibition
51 | O=C(Cc1cccs1)Nc1nnc(C2CC2)s1 | 18.3% (inactive)
52 | O=C(Nc1ccccc1)/C(=C\c1ccco1)NC(=O)c1ccco1 | 14.3% (inactive)
53 | Cn1c(=O)c2c(nc(NCCc3ccccc3)n2Cc2ccccc2)n(C)c1=O | -11.5% (inactive)
54 | Cc1nn(Cc2ccc(Cl)c(Cl)c2)c(C)c1NC(=O)c1cc(C2CC2)on1 | 12.5% (inactive)
55 | Cc1n[nH]c(=O)nc1N/N=C/c1cccs1 | 29.8% (active)
56 | CC(C)(C)c1ccc(C(CC(=O)O)NS(=O)(=O)Cc2ccccc2)cc1 (stereo not drawn) | 17% (inactive)
57 | Cc1nc2ccccc2c(=O)n1NC(=O)c1ccc(Cl)c([N+](=O)[O-])c1 | -9.41% (inactive)
58 | Cc1noc(C)c1/C=N/Nc1ccc2ccccc2n1 | 64.2% (active)
59 | Cc1c(/C=N\NC(=O)c2cc3ccccc3o2)c2ccccc2n1C | 33.2% (inactive)
60 | COC(=O)c1c(C)[nH]c(C)c1-c1ccc([N+](=O)[O-])cc1 | 21.5% (inactive)
61 | CCn1cc(CN2CCN(CC(C)(C)C)C(CCO)C2)c2ccccc21 (stereo not drawn) | 8.71% (inactive)
62 | COc1ccc(NC(=O)CN(C)C(=O)CNC(=O)C2CCCCC2)cc1 | 14.6% (inactive)
63 | Cc1nn2c(=O)cc(COC(=O)c3ccc(NC(=O)C(C)(C)C)cc3)nc2s1 | 35.5% (inactive)
64 | CC(C)(C)c1ccc(SCCc2ccncc2)cc1 | 69.1% (active)
65 | CCOC(=O)CNc1nc(Cl)nc(Nc2ccc(OC)cc2OC)n1 | 26.8% (inactive)
66 | Cc1cccc(NC(=O)NC2(C)CCS(=O)(=O)C2)c1 (stereo not drawn) | 11.8% (inactive)
67 | COc1cc(CCC(=O)OCC(=O)Nc2cccc(S(N)(=O)=O)c2)cc(OC)c1OC | -3.91% (inactive)
68 | Cn1c(-c2ccc(F)cc2)cnc1SCC(=O)NNC(=O)Cc1ccccc1 | 18.3% (inactive)
69 | CCC(C)N1C(=S)SC(C)(C)C1N(O)C(=O)NC1CCCCC1 (stereo not drawn) | -10.6% (inactive)
70 | O=C(CSCc1ccccc1)Nc1ccccc1 | 50.8% (active)
71 | CCOC(=O)C1C(c2ccc(Cl)cc2)NC(=S)NC1(O)C(F)(F)F (stereo not drawn) | -9.88% (inactive)
72 | COc1ccc(N(C(=O)c2snc(C(N)=O)c2N)C(C(=O)NC2CCCC2)c2ccco2)cc1OC (stereo not drawn) | 10.1% (inactive)
73 | CCOC(=O)c1c(NC(=O)CSc2nccc(=O)[nH]2)sc(C)c1C | -11.1% (inactive)
74 | CCn1c2ccc(F)cc2c2nnc(SCCN3CCOCC3)nc21 | -3.64% (inactive)
75 | CCOc1cc(CN2CCCC(CO)(Cc3ccc(F)cc3F)C2)ccc1OC (stereo not drawn) | 1.36% (inactive)

Row | SMILES | inhibition
76 | COC(=O)C1C(=O)c2c([nH]c(C(=O)OCCSC)c2C)CC1C (stereo not drawn) | 57.7% (active)
77 | CC(C)=C1SC(N2CCN(c3ccc(C)c(Cl)c3)CC2)=NC1=O | 7.4% (inactive)
78 | COc1cccc(NS(=O)(=O)c2ccc(-c3coc(C)n3)cc2)c1 | -7.18% (inactive)
79 | COCCCNc1nc2ccccc2nc1NS(=O)(=O)c1ccc(F)cc1 | 2.37% (inactive)
80 | CC(C)c1nnc(NC(=O)CCC(=O)N2CCN(c3cccc(Cl)c3)CC2)s1 | -4.62% (inactive)
81 | CN(C)/C=C(\C=[N+](C)C)c1[nH]ncc1[N+](=O)[O-] | -4.31% (inactive)
82 | COc1ccc(NC(=O)COc2ccc(C(=O)c3ccc(F)cc3)cc2)cc1S(N)(=O)=O | -4.25% (inactive)
83 | CCOC(=O)C(C)n1cnc2c(nnn2-c2ccc(F)cc2)c1=O (stereo not drawn) | 18.3% (inactive)
84 | Cc1cc(C)c(C#N)c(SCc2ccc3c(c2)OCO3)n1 | 26.6% (inactive)
85 | CCOc1cccc2c1OC1(CCCCC1)N1N=C(c3cccnc3)CC21 (stereo not drawn) | 42.4% (active)
86 | CCOC(=O)CSc1nc2sc3c(c2c(=O)[nH]1)CC(C)(C)OC3 | -6.92% (inactive)
87 | COc1cccc(NC(=O)C/C(C)=N/NC(=O)C2CCCCC2)c1 | 5.94% (inactive)
88 | O=C(N/N=C\C1CC=CCC1)c1ccc(Br)o1 (stereo not drawn) | 67.4% (active)
89 | O=C(NCCN1CCOCC1)c1ccc2c(c1)N(Cc1ccc(Cl)cc1)CCS2 | -14% (inactive)
90 | Cc1ccc(-n2c(SCC(=O)N3CCC(C(=O)O)CC3)nc3ccccc3c2=O)cc1C | 45.4% (active)
91 | O=C(CN1C(=O)/C(=C\c2ccccc2F)SC1=S)Nc1nc2ccccc2s1 | 51.7% (active)
92 | CCN(CC)CCN1C(=O)C(=O)/C(=C(/O)c2ccc(OC)c(OC)c2)C1c1ccccn1 (stereo not drawn) | 59.8% (inactive)
93 | O=C1CSC(=S)N1/N=C/c1ccc(O)c([N+](=O)[O-])c1 | 34.5% (inactive)
94 | O=C(Nc1nnc(-c2ccc(F)cc2)s1)c1c(F)cccc1Cl | 3.43% (inactive)
95 | CC(C)CCNC(=O)c1ccc2c(Cl)c3c(nc2c1)CCC3 | 70.3% (active)
96 | COc1ccc(-c2nnc3n2CCCCC3)cc1 | 5.25% (inactive)
97 | Cc1ccc(NC(=O)Cn2nnc(C(=O)NCc3ccco3)c2N)c(C)c1 | -2.94% (inactive)
98 | CSc1ccc(/C=C/C(=O)NC23CC4CC(CC(C4)C2)C3)cc1 | 103% (active)
